The source of these data is PubChem BioAssay (NCATS).

SMILES strings stand for the structures. Records with an inconclusive call do not appear. Values without a mark were called inactive. The source made the active and inactive calls. Calls follow the shape of the dose curve; as a rule, active = well fitted cell-killing curve with a large enough effect; inconclusive = small, poorly fitted or top-dose-only effect, or effect the other way; inactive = flat fitted curve, though single readings scatter.
% is scaled to controls: 0 for no effect and ±100 for the full control effect; potency is read from the fitted curve at half-maximal effect.

The first assay relates to Hek293T. The assay can be described thus: Primary qHTS to identify gynecologic anti-cancer compounds using libraries of approved drugs and bioactive compounds (AID 1345084). Also: nearly all actives have a fitted effect of over 55% in size. The settings on record: Gynecologic cancer cell panel viability, ATPlite luminescence, 48 h, control line for the selectivity index; series mostly up to 57.5 µM; activity change, negative = cytotoxicity: at the top concentration. Put shortly:
(§1)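 48 h compound exposure at 37 C, 5% CO2; five-point qHTS. ATPlite luminescence readout of cell ATP.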
On the technique in general: Quantitative high-throughput screening tests each substance at several concentrations.
For the molecule `FC(F)c1nc2ccccc2n1-c1nc(N2CCOCC2)nc(N2CCOCC2)n1`, the Potency is 2.24 µM (active). `N#Cc1c(C2CCNCC2)cc(-c2c(O)cccc2OCC2CC2)nc1N`: the “activity change, negative = cytotoxicity” value is -26%.

With `CC(C)C[C@H](NC(=O)[C@@H](NC(=O)c1cccc(-c2ccccc2)n1)[C@@H](C)O)B(O)O`, the Potency was 0.316 µM (active).

The next assay deals with JEG-3. The description is as above. The settings on record: Gynecologic cancer cell panel viability, ATPlite luminescence, 48 h; series mostly up to 57.5 µM; activity change, negative = cytotoxicity: at the top concentration. In a few lines:
as §1
On the technique in general: ATP-based viability assays read luminescence as a measure of living cells.
As to `CC(C)c1cc(C(C)C)c(CC(=O)NS(=O)(=O)Oc2c(C(C)C)cccc2C(C)C)c(C(C)C)c1`, the “activity change, negative = cytotoxicity” value was -0.32%. On the same count and under the same terms, with `C=CC(=O)Nc1ccc2ncnc(Nc3ccc(OCc4cccc(F)c4)c(Cl)c3)c2c1` the figure was -29.3%.

As to `COc1ccc(S(=O)(=O)Nc2cccnc2Nc2ccc(O)cc2)cc1`, the Potency was 2 µM (active). Still for that read-out and setting: with `Cc1cnc(Nc2ccc(CN3CCOCC3)cc2)nc1Nc1cccc(S(=O)(=O)NC(C)(C)C)c1` the figure was 17.8 µM (active).

With `CCCCOc1ccc(C(=O)Nc2ccc(F)cc2F)cc1`, the “activity change, negative = cytotoxicity” value was 21.7%. On to `Cc1ccc(-n2[nH]c(C)c(N=Nc3cccc(-c4cccc(C(=O)O)c4)c3O)c2=O)cc1C`, for which the “activity change, negative = cytotoxicity” value is 6.71%. On the same count and under the same terms, with `C[C@@H](Cc1cc2c(c(C(N)=O)c1)N(CCCO)CC2)NCCOc1ccccc1OCC(F)(F)F` the figure was -15.5%.

The subject of a further assay is OV90. The description is as above. The settings on record: Gynecologic cancer cell panel viability, ATPlite luminescence, 48 h; series mostly up to 57.5 µM; activity change, negative = cytotoxicity: at the top concentration. In a few lines: as §1
`Oc1ccc([C@@H]2Oc3ccc(O)cc3[C@@H]3CCC[C@@H]32)cc1`: the “activity change, negative = cytotoxicity” value is 0.975%. On the same count and under the same terms, with `CC(C)c1cc(C(C)C)c(CC(=O)NS(=O)(=O)Oc2c(C(C)C)cccc2C(C)C)c(C(C)C)c1` the figure was -3.57%.

In the case of `C=CC(=O)Nc1ccc2ncnc(Nc3ccc(OCc4cccc(F)c4)c(Cl)c3)c2c1`, the “activity change, negative = cytotoxicity” value was -2.71%. Regarding `Cc1cnc(Nc2ccc(CN3CCOCC3)cc2)nc1Nc1cccc(S(=O)(=O)NC(C)(C)C)c1`, the Potency is 22.4 µM (active).

With `CCCCOc1ccc(C(=O)Nc2ccc(F)cc2F)cc1`, the “activity change, negative = cytotoxicity” value was 5.33%. The same measure, in the same setting: with `Cc1ccc(-n2[nH]c(C)c(N=Nc3cccc(-c4cccc(C(=O)O)c4)c3O)c2=O)cc1C` the figure was -14.1%. Still for that read-out and setting: with `CCc1ccc(C(=O)Nc2cc(CN3CCN(C)CC3)cc(C(F)(F)F)c2)cc1C#Cc1cnc2ccnn2c1` the figure was -18.9%; with `N#Cc1c(C2CCNCC2)cc(-c2c(O)cccc2OCC2CC2)nc1N`, -32.8%.

On to `CC(C)C[C@H](NC(=O)[C@@H](NC(=O)c1cccc(-c2ccccc2)n1)[C@@H](C)O)B(O)O`, for which the Potency was 0.316 µM (active). Turning to `C[C@H]1[C@@H](OC(=O)CCC(=O)O)O[C@@H]2O[C@@]3(C)CC[C@@H]4[C@H](C)CC[C@@H]1[C@@]24OO3`, the “activity change, negative = cytotoxicity” value was -7.79%.
